# ± gives the standard deviation of the averaged measurements. Whole data set: some 25,000 sequences, median “ln(normalized median fluorescence intensity)” near 8.9, cut for the highest 2% near 10. Only a selection was taken, and the highest values are over-represented in it overall.
# System: PfAP2-LT AP2 domain (GST-tagged)
# Assay: gcPBM binding intensity (ln(normalized median fluorescence intensity)); higher = stronger DNA binding
# In short: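 DNA-binding domains from P. falciparum, fused to GST and produced in E. coli, were put on an Agilent 4 × 180k double-stranded probe array for 1 h in 1× PBS holding 1% milk, 0.2 mg/ml BSA, 0.5% salmon testes DNA and 0.03% Triton X-100. Probes were primer-extended, 36 bp long and drawn from intergenic genomic regions, with negative controls included. After Alexa488 anti-GST antibody detection and a 488 nm scan, binding intensity was set as the highest Masliner-normalised natural-log median intensity across replicate spots of either probe orientation.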
row,Sequence,gcPBM binding intensity (ln)
1,ATATTTTGTATAATCACACACACTATTCTTAAATAG [CACACA_site7270],9.23 ± 0.37
2,AAGTAATACAACACGCACATATATATATATATATAT [GTGCAC_negctrl_site89],10.3 ± 0.25
3,ATTTTTTTTATTCAATGTACTTTTTTTTATATATAT [XGTACX_site4978],8.8 ± 0.45
4,GTTTAAAATCTTTGCACACATATAAATAAATATATT [CACACA_site2555],8.9 ± 0.41
5,ATATATTATATGTACACACACATATAAGGGATTATA [CACACA_site5],9.28 ± 0.4
6,AGTAATTTAAGGAATACACACAAGAAAAAAATAAGA [CACACA_site6177],9.13 ± 0.61
7,CGTGGGAGCAGACACACACACACACGCATATTTATA [CACACA_site6290],9.89 ± 0.45
8,TACATACACAGACACACACACATATAAATATAAATA [CACACA_site7641],9.78 ± 0.28
9,AATAATAGAAGCACCCACCCACCACCACCCACACAT [CACACA_negctrl_site1033],10.46 ± 0.028
10,TATAATCCATAAGAAGCACACACATATATATATATT [CACACA_site8394],9.41 ± 0.3
11,TTGCCATTAATTTATACACACACATTTTAATTTTTT [CACACA_site8150],9.16 ± 0.39
12,TGCATATACGCAAGCACACATATATATATATATATA [CACACA_site1069],10.1 ± 0.4
13,AATACACGCAGACACACACACAAAAAAAAAAAAAAA [CACACA_site6384],9.53 ± 0.61
14,GTAAGAAACAGACACACACACATATATATATATATA [CACACA_site794],10.21 ± 0.064
15,GCACGAAACAATGTATATATATATATATATATATAT [GTGCAC_negctrl_site412],10.32 ± 0.078
16,ATGTATAATATTTTCACACACAAGAAAAAAGAAAAG [CACACA_site3591],9.27 ± 0.36
17,ATTAATTATTTCAATGCATGTGAACACTATATATAA [TGCATGCA_site600],8.84 ± 0.42
18,TATTTATTAAGACACACACACACACGCACAAAATAA [CACACA_site6254],10.3 ± 0.33
19,TATCTCATAGTATACACACACACACCCACCCATATA [CACACA_site1739],10.1 ± 0.11

row,Sequence,gcPBM binding intensity (ln)
1,TATTAATTATATTTATGTACATAATCATATTATTAT [XGTACX_site7938],8.94 ± 0.44
2,ATAAAAAAAAGAAAAACACACACATATATATATATA [CACACA_site8243],9.77 ± 0.27
3,GTTATAGAAGCATTCACACACACACCCACATACACA [CACACA_site1465],10.1 ± 0.11
4,ATATATATGAAACACACACACAAAAAAAAAAAAAAA [CACACA_site3647],9.45 ± 0.57
5,CCTCCCATTTTTACACGTACACATTTAAAATAGACT [XGTACX_site5640],8.95 ± 0.21
6,TACATACATACATACACACACACATATAAATACATA [CACACA_site4626],10.1 ± 0.4
7,AAACAAAAAATATATACACACTAAACATAAAAAAAA [CACACA_site4185],9.02 ± 0.46
8,TAGACTCCCAGACACACACACACACCCATATAATAT [CACACA_site593],10.2 ± 0.35
9,TTTTCCTTTACATAATGTACACAAAAAAAAAAAAAA [XGTACX_site716],8.21 ± 0.35
10,TACAATTGTAAAGGCGCACACATATATATATATATA [CACACA_site1392],10.3 ± 0.23
11,TACACGCATGGACACACACACACACCCATATATATA [CACACA_site4522],10.3 ± 0.35
12,TATAATGATGATGATAGTACGTATTAGTATAAAAAA [XGTACX_site9],8.81 ± 0.52
13,AAGTAAAAAAATAGCACACACACAAAAACACCCACA [CACACA_site1291],9.92 ± 0.16
14,AATAAACATAAATACACACACAAAAAAAAAAACATA [CACACA_site4396],9.64 ± 0.33
15,ATAAAATTATATACTCGTACACAAAAAAAAAAAATA [XGTACX_site6035],8.77 ± 0.47
16,AAAAAACAATTTGTGTGTACACATGATACGTTCGAT [XGTACX_site4112],9.39 ± 0.28
17,TAAAAAATAAAAATTGCACACTAAAAAATTACGCAC [CACACA_site9129],8.76 ± 0.41
18,AACATTATAAGACACACACACACATATATAAATATA [CACACA_site6622],10.2 ± 0.38
19,TTGTATATATTAAATTGTACTTATTTTTTGTATATA [XGTACX_site3251],8.64 ± 0.54

row,Sequence,gcPBM binding intensity (ln)
1,AAGAATACACCACGCACACACACTTGAGAAAAAATA [CACACA_site3828],9.96 ± 0.47
2,GTATAATAGAAACACACACACACACCCAAAAAAAAA [CACACA_site2010],10.3 ± 0.39
3,TAAATGTCTTCAATGAAGTGGAAATGCTGTTATATA [CACACA_negctrl_site1155],8.54 ± 0.31
4,CACGCACGCACATACACACACATACACATATAAATA [CACACA_site6907],9.72 ± 0.45
5,ATAAAGCCATACAATACACACATTTTACATGGCTGT [CACACA_site5756],9.26 ± 0.42
6,TCATAGTCTTAATGACTACACACCTAACTATGCATG [CACACA_site1839],9 ± 0.47
7,CATAAATCAGCCATAACACACATACATATATACATA [CACACA_site8025],9.28 ± 0.42
8,ATAATATAAATATGCACACAAATTATTACCCAAAAA [CACACA_site2524],9.03 ± 0.41
9,TCTTGTATACGGCATGCATGTTAGCACATACGGACA [TGCATGCA_site146],8.9 ± 0.32
10,CCAACATGCAGACGCACACACAAAAAAAGCATGCAT [CACACA_site74],9.54 ± 0.4
11,AAAAAAATGAAACACACACACACATATATATATATA [CACACA_site1043],10.1 ± 0.085
12,AAATGGAAAAGGTGTACACAAAAAAAAGGGAAAAGC [CACACA_site5331],9.37 ± 0.5
13,TATTAAACTTGACACACACACACACGCATATATAAA [CACACA_site6496],10.1 ± 0.14
14,ATATAAAGAAAAGGAACACACAAATATATATATATA [CACACA_site463],9.56 ± 0.25
15,ATATATATATATATATGTACGTACTCAGTTATGCCT [XGTACX_site453],10.2 ± 0.29
16,TTATATTCTTTTCTCTTTCTACTTTTTTTTTTTTTT [XGTACX_negctrl_site317],8.45 ± 0.69
17,TACACAAATATATACATACACACATATATACGCATA [CACACA_site394],9.27 ± 0.3
18,TACAAAAATGTAGTCACACATATGTATACTTTTATG [CACACA_site5607],8.85 ± 0.42
19,ATAGTTACACGCCAAAAAAAAAAAAAAAAAAAAAAA [CACACA_negctrl_site1133],8.21 ± 0.42

# From the supplement of paper PMC11417369
